Outcome and AC50 data for four compounds are collected here from PubChem BioAssay (EPA / NIEHS).

Active and inactive are the calls of the source. How the source made its calls: active means hit-call score of the fitted dose curve at least 0.9, where 1 is the maximum; inactive means score below 0.9.

The nature of assay [1]: ATG_GLI_CIS: Attagene CIS-FACTORIAL HepG2 Assay for human Zinc Finger Protein GLI1 (AID 2282945). The conditions noted are these: HepG2, Attagene cis-factorial reporter mRNA, GLI element; actives raise or lower the signal. The gist of the method:
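Transiently transfected HepG2 cells report endogenous transcription factor activity via cis-element-driven reporter units. After 24 h compound exposure, reporter mRNA was measured by RT-PCR with capillary electrophoresis; bidirectional fitting against DMSO baseline.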

Assay [2] in a line: ATG_ISRE_CIS: Attagene CIS-FACTORIAL HepG2 Assay for human Interferon Regulatory Factor 1 (IRF1) binding to an Interferon-Stimulated Response Element (ISRE) (AID 2282948). The conditions noted are these: HepG2 ISRE cis-reporter (Attagene), mRNA transcription readout; actives raise or lower the signal. Summed up:
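Endogenous transcription factor activity read as reporter transcript abundance via RT-PCR and capillary electrophoresis. HepG2 cells transiently transfected, 24 h chemical exposure. Gain or loss fitted against DMSO baseline.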

The nature of assay [3]: ATG_M_32_CIS: Attagene CIS-FACTORIAL HepG2 Assay for M32 Transcription Factor (Internal Marker) (AID 2282949).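 Further: background control marker of the multiplexed CIS panel rather than a real target.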 The conditions noted are these: HepG2 Attagene cis-factorial M32 reporter, mRNA; actives raise or lower the signal. The gist of the method: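 Transient MRTU transfection of HepG2; 24 h compound treatment; TriZol RNA, oligo(dT) RT, reporter PCR, 6-FAM primer extension, HpaI cut, CE. Gain/loss of signal vs DMSO.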

A short description of assay [4]: ATG_M_06_CIS: Attagene CIS-FACTORIAL HepG2 Assay for M06 Transcription Factor (Internal Marker) (AID 2282950). The conditions noted are these: HepG2 Attagene CIS-FACTORIAL M06 internal marker reporter; actives raise or lower the signal. Summed up:
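Internal background marker within multiplexed cis-reporter HepG2 system. Cells transiently transfected, dosed 24 h; reporter mRNA measured by RT-PCR, HpaI digestion and capillary electrophoresis. Bidirectional fit relative to DMSO.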

Assay [5] concerns the target Hypoxia-inducible factor 1-alpha (Homo sapiens) (UniProt Q16665). The assay can be described thus: ATG_HIF1a_CIS: Attagene CIS-FACTORIAL HepG2 Assay for human Hypoxia Inducible Factor 1 (HIF1A) (AID 2282951). The settings on record: HepG2 Attagene cis-factorial HIF1a reporter transcription; actives raise or lower the signal. The gist of the method:
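After 24 h chemical exposure of reporter-transfected HepG2 cells, reporter cDNA was PCR-amplified, labelled by 6-FAM primer extension (2 min 95 C, 20 s 68 C, 10 min 72 C), HpaI-cut (2 h, 37 C) and analysed by CE.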

In assay [6] the target is Heat shock factor protein 1 (Homo sapiens) (UniProt Q00613). The assay is described as follows: ATG_HSE_CIS: Attagene CIS-FACTORIAL HepG2 Assay for human Heat Shock Transcription Factor 1 (HSE) (AID 2282953). The conditions noted are these: HepG2 HSE cis-reporter, Attagene RNA transcription; actives raise or lower the signal. Summed up: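 HepG2 cells transfected with cis-promoter reporter units sensing endogenous transcription factor activity; reporter mRNA quantified 24 h post-dose by RT-PCR and capillary electrophoresis of 6-FAM-labelled products. Bidirectional fitting against DMSO.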
Sequence of Heat shock factor protein 1 (Homo sapiens) (Q00613 whole entry, looked up): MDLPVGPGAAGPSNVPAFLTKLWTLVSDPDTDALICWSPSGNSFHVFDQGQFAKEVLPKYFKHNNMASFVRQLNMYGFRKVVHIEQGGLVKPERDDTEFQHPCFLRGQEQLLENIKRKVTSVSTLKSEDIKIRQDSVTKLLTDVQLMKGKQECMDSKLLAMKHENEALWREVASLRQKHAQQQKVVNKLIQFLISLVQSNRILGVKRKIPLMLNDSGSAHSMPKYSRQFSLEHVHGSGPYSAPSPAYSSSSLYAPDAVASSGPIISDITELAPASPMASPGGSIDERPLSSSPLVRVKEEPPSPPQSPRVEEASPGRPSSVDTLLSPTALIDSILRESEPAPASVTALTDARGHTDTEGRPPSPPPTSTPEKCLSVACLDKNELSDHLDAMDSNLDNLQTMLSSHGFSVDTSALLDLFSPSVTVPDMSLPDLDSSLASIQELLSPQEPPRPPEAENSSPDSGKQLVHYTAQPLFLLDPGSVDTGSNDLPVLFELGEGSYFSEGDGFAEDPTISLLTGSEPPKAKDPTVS

A short description of assay [7]: ATG_MRE_CIS: Attagene CIS-FACTORIAL HepG2 Assay for human Metal Responsive Element (MRE) (AID 2282954). The conditions noted are these: HepG2 MRE cis-reporter transcription, Attagene multiplex; actives raise or lower the signal. The gist of the method: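 RT-PCR/capillary electrophoresis readout of reporter mRNA, 24 h post-dosing, in HepG2 cells transfected with multiplexed cis-regulated reporter constructs. Gain or loss of signal fitted bidirectionally against DMSO baseline.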

Assay [8] addresses Paired box protein Pax-6 (Homo sapiens) (UniProt P26367). The assay can be described thus: ATG_Pax6_CIS: Attagene CIS-FACTORIAL HepG2 Assay for human Paired Box 6 (PAX6) (AID 2282956). The settings on record: HepG2 CIS-FACTORIAL PAX6 reporter transcription, RNA readout; actives raise or lower the signal. The gist of the method: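 Read-out is reporter transcript level, measured by RT-PCR with fluorescent primer extension and capillary electrophoresis after 24 h dosing of transfected HepG2 cells. Activity in either direction fitted relative to DMSO control.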

The nature of assay [9]: ATG_RORE_CIS: Attagene CIS-FACTORIAL HepG2 Assay for human RAR-related Orphan Receptor Element (RORE) (AID 2282959). The settings on record: HepG2 Attagene cis-factorial RORE reporter, mRNA; actives raise or lower the signal. Summed up:
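A 24-hour exposure of transfected HepG2 hepatoma cells precedes RNA isolation and reporter RT-PCR. Labeled products are digested with HpaI and resolved by capillary electrophoresis, with gain or loss of signal scored relative to DMSO.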

Assay [10] is described as follows: ATG_Sox_CIS: Attagene CIS-FACTORIAL HepG2 Assay for human SRY-box transcription factor (SOX) (AID 2282960). The settings on record: HepG2 Attagene cis-factorial SOX reporter, mRNA; actives raise or lower the signal. Summed up: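 HepG2, cis reporter units, 24 h exposure. Reporter mRNA: RT-PCR → FAM labelling → HpaI → CE fluorescence. Bidirectional fit vs DMSO.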

Assay [11] concerns the target Transcription factor Sp1 (Homo sapiens) (UniProt P08047). The assay can be described thus: ATG_Sp1_CIS: Attagene CIS-FACTORIAL HepG2 Assay for human Specificity Protein 1 (Sp1) (AID 2282961). The conditions noted are these: HepG2 Sp1 cis-reporter transcription, actives raise or lower the signal. Summed up: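 Liver-derived HepG2 cells, cis-element reporter library, 24 h treatment; RNA isolated, cDNA amplified with reporter-specific primers, FAM-labeled fragments sized on capillary analyzer. DMSO baseline, bidirectional curve fit.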

Assay [12] in a line: ATG_SREBP_CIS: Attagene CIS-FACTORIAL HepG2 Assay for human Sterol Regulatory Element Binding (SREBP) (AID 2282962). The settings on record: HepG2 Attagene cis-factorial SREBP reporter, mRNA; actives raise or lower the signal. Summed up:
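Endogenous SREBP activity read as cis-element-driven reporter transcript in transiently transfected HepG2, 24 h post-dosing; quantified via RT-PCR plus capillary electrophoresis of fluorescent fragments. Gain or loss of signal fitted relative to DMSO baseline.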

Assay [13] deals with Signal transducer and activator of transcription 3 (Homo sapiens) (UniProt P40763). The assay can be described thus: ATG_STAT3_CIS: Attagene CIS-FACTORIAL HepG2 Assay for human Signal Transducer and Activator of Transcription 3 (STAT3) (AID 2282963). The conditions noted are these: HepG2, Attagene cis-factorial STAT3 reporter transcription; actives raise or lower the signal. Summed up: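 Readout: fluorescent reporter mRNA fragments resolved by capillary electrophoresis. Setup: HepG2 transfected with MRTUs reporting endogenous transcription-factor activity, dosed 24 h. Gain or loss of signal fitted bidirectionally against DMSO control.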
Sequence of Signal transducer and activator of transcription 3 (Homo sapiens) (P40763 whole entry, looked up, the tested form may be a part): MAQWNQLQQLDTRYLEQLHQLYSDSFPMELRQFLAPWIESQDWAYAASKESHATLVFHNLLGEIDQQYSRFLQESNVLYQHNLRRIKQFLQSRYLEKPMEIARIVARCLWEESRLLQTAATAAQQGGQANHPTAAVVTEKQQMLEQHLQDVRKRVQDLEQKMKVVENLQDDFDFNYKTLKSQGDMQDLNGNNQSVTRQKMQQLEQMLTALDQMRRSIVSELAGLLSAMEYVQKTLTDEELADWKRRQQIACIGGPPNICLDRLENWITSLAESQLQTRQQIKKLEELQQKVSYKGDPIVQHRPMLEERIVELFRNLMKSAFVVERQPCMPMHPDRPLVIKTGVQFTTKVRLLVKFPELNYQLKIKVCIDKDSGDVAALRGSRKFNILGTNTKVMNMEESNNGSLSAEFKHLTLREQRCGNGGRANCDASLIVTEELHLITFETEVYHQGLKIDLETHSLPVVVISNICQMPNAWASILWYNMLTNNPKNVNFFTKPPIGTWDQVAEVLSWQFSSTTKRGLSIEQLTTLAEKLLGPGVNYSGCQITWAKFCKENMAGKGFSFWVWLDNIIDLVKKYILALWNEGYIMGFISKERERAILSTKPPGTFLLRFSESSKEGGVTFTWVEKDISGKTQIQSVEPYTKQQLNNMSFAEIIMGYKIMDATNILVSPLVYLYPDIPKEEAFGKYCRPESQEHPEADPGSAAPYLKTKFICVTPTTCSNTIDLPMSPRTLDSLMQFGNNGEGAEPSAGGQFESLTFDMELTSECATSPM

Assay [14] can be described thus: ATG_TA_CIS: Attagene CIS-FACTORIAL HepG2 Assay for human TA Basal Promoter (AID 2282964). The conditions noted are these: HepG2 Attagene CIS-factorial TA basal promoter reporter; actives raise or lower the signal. The gist of the method: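 HepG2 cells transiently transfected with multiple reporter units under cis promoter elements, reporting endogenous transcription factor activity; this endpoint tracks the TA basal promoter as background control. Reporter mRNA after 24 h dosing measured by RT-PCR/capillary electrophoresis; bidirectional fits versus DMSO.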

The target in assay [15] is Hepatocyte nuclear factor 6 (Homo sapiens) (UniProt Q9UBC0). The assay is described as follows: ATG_HNF6_CIS: Attagene CIS-FACTORIAL HepG2 Assay for human Hepatocyte Nuclear Factor 6 (HNF6) (AID 2282952). The settings on record: HepG2 Attagene cis-factorial HNF6 reporter transcription; actives raise or lower the signal. The gist of the method:
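Readout: fluorescent reporter-transcript fragments resolved by capillary electrophoresis after RT-PCR, reflecting endogenous factor activity in transfected HepG2. Exposure 24 h. Gain or loss of signal fitted bidirectionally against DMSO.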

A short description of assay [16]: ATG_PBREM_CIS: Attagene CIS-FACTORIAL HepG2 Assay for human Phenobarbital-responsive Enhancer Module (PBREM) (AID 2282955). The settings on record: HepG2 PBREM cis-reporter, Attagene multiplexed transcription; actives raise or lower the signal. Summed up: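 Measures endogenous factor action on a phenobarbital-responsive enhancer module. HepG2 transiently carrying cis reporters, 24 h treatment, mRNA read-out by RT-PCR plus capillary electrophoresis.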

A short description of assay [17]: ATG_PXRE_CIS: Attagene CIS-FACTORIAL HepG2 Assay for human Pregnane X Receptor Element (PXRE) (AID 2282957). The conditions noted are these: HepG2 Attagene CIS-FACTORIAL PXRE reporter, mRNA; actives raise or lower the signal. Summed up: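 Read-out: fluorescence of reporter-specific RT-PCR products resolved by capillary electrophoresis, fitted bidirectionally relative to DMSO. Human HepG2 liver cells carried transfected cis-promoter reporter units and were exposed to chemicals for 24 h.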

A short description of assay [18]: ATG_PPRE_CIS: Attagene CIS-FACTORIAL HepG2 Assay for human Peroxisome Proliferator-activated Response Element (PPRE) (AID 2282958). The settings on record: HepG2 PPRE cis-element reporter, Attagene transcription factor profiling; actives raise or lower the signal. Summed up: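 PPRE activity in HepG2: transient cis-reporter transfection, 24 h compound incubation, reporter mRNA by RT-PCR and CE fluorescence; gain/loss fitted against DMSO.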

Assay [19] is described as follows: ATG_GRE_CIS: Attagene CIS-FACTORIAL HepG2 Assay for human Glucocorticoid Response Elements (GRE) (AID 2282947). The settings on record: HepG2 GRE cis-reporter, Attagene multiplex mRNA; actives raise or lower the signal. Summed up:
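Read-out: fluorescent reporter-transcript fragments separated by capillary electrophoresis after RT-PCR. Transiently transfected HepG2 cells carrying cis-element-driven reporter units were dosed for 24 h; gain or loss of signal fitted against DMSO control.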

Sequence of Transcription factor Sp1 (Homo sapiens) (P08047 whole entry, looked up, the tested form may be a part): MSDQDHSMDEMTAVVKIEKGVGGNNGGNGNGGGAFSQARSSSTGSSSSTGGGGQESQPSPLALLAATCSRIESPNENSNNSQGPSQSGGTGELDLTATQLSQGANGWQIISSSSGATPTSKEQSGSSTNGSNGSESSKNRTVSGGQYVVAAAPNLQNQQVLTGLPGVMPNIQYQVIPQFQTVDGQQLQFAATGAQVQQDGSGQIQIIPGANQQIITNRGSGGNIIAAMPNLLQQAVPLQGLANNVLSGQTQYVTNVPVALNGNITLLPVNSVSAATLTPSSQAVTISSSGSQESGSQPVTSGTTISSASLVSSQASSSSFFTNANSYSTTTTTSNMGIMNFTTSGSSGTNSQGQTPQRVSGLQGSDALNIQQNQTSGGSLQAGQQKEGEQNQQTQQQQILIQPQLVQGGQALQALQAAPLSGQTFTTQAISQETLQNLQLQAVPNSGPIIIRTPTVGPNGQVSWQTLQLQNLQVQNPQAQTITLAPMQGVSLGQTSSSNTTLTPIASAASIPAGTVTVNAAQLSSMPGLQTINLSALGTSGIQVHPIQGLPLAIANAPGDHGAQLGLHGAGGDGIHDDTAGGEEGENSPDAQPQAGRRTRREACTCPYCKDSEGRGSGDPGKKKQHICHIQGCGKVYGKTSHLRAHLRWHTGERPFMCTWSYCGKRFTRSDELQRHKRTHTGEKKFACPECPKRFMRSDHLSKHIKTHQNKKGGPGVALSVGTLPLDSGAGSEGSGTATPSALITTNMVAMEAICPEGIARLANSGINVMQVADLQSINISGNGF
Sequence of Hypoxia-inducible factor 1-alpha (Homo sapiens) (Q16665 whole entry, looked up): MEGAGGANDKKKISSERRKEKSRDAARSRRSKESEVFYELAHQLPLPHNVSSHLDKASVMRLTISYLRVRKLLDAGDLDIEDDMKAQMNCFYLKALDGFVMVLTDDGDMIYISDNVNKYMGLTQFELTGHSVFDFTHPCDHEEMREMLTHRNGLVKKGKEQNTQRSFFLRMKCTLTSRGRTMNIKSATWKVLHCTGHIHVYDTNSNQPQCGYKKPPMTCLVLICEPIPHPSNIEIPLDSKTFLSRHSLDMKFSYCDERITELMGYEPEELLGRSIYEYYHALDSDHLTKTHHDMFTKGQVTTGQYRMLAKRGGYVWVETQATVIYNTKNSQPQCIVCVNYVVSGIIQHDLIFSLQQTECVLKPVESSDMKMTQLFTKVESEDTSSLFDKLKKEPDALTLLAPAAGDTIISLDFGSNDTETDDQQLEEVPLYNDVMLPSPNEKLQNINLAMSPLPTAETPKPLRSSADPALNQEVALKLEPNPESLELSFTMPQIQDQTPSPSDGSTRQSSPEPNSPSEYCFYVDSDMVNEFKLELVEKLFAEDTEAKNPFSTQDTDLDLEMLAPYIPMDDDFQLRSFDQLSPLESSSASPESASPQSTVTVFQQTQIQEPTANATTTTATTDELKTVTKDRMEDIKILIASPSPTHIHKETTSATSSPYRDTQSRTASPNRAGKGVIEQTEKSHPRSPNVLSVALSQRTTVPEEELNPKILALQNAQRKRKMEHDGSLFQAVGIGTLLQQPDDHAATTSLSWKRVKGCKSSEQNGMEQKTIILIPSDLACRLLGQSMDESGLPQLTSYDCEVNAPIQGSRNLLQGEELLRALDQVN
Sequence of Paired box protein Pax-6 (Homo sapiens) (P26367 whole entry, looked up): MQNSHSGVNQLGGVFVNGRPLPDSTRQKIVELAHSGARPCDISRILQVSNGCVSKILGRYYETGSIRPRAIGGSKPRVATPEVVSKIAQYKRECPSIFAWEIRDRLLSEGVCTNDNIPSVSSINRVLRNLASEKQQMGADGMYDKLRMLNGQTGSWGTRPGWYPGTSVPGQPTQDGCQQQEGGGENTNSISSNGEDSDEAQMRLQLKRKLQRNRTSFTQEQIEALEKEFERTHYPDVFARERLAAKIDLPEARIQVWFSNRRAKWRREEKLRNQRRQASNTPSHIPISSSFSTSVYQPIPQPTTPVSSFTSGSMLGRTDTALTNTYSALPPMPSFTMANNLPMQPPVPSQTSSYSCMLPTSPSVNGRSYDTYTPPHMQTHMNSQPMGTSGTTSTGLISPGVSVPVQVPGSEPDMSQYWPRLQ
Sequence of Hepatocyte nuclear factor 6 (Homo sapiens) (Q9UBC0 whole entry, looked up, the tested form may be a part): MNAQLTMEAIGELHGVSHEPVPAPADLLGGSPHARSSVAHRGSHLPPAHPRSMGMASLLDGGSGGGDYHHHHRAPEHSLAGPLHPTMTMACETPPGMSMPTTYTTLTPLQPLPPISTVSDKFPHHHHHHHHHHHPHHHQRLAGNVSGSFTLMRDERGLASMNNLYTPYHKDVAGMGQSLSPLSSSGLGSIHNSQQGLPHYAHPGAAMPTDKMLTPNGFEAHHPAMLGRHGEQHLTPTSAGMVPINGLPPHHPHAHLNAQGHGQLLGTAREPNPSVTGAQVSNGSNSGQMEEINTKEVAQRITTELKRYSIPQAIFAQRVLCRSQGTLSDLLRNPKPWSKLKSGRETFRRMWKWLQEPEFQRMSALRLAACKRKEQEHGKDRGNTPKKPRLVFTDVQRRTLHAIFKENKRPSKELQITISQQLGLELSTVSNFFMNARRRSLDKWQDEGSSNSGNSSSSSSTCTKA

Consider `CCCCCCCC=O`, for which the compound was called inactive in assay [1], in [2], in [3], in assay [4], in [5] and in assay [6]. Besides, the compound was called inactive in [7], in assay [8], in [9], in [10], in [11] and in assay [12]. The compound was called inactive in assay [14]. Besides, the AC50 in assay [13] was 37.7 µM (active).
In the case of `CC=Cc1ccc(O)c(OC)c1`, the call in assay [1], in assay [2], in assay [3], in assay [4], in assay [5] and in [15] was inactive. For the same compound, the call in [6], in assay [7], in assay [16], in assay [8], in assay [18] and in assay [9] was inactive. For the same compound, the compound was classed as inactive in assay [10], in assay [11], in assay [12], in assay [13] and in assay [14]. Also, the AC50 in assay [17] was 26.1 µM (active).
Take `CCCc1cc(=O)[nH]c(=S)[nH]1`: the compound was classed as inactive in assay [1], in assay [2], in assay [3], in assay [4], in [15] and in assay [6]. Moreover, the outcome in [7], in assay [16], in assay [8], in assay [18], in assay [9] and in [10] was inactive. Besides, the call in [11], in assay [12], in assay [13] and in assay [14] was inactive. Moreover, in assay [17], the AC50 was 65.4 µM (active).
Take `Cc1ccc(N(C)C)cc1`: the call in assay [1], in [19], in [2], in assay [3], in assay [4] and in [5] was inactive. The result in [7], in [16], in [8], in [18], in [10] and in [11] was inactive. Besides, the compound was classed as inactive in assay [12], in assay [13] and in assay [14].
